A selection: hits, their analogues and other compounds. The true share with any hit is near 10%.
MmCpn inh: Inhibitors of TCP-1 ring complex (TRiC) of Methanococcus maripaludis (MmCpn): qHTS; Chaperonin Mm-Cpn (Methanococcus maripaludis); purified Mm-Cpn ATPase, ADP Transcreener TR-FRET; Potency, µM (top dose mostly 76.9 µM), inactives show top-dose activity, negative = inhibition, hits mostly inhibitors; 330,000 tested, 0.031% active; further: potency means the concentration at half of the fitted maximal effect; nearly all actives have a fitted effect of over 80% in size
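Measured: ADP formation by purified Mm-CPN. Conditions: 25 nM protein, 10 uM ATP, Tris pH 7.4 with Mg2+, K+ and DTT, 37°C for 30 min. Detection: Transcreener HTRF after 30 min at room temperature.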
CCT chaperon mod: High-Throughput Screening for Modulators of Cytosolic Chaperonin Activity. purified chaperonin ATPase assay, HTRF ADP detection, 30 min. activity change, % (concentration not given with the values), hits read low. 360,000 tested, 0.3% active; in the data active means activity change below about -30%
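We incubate TRiC, 40 or 20 nM final, with library compounds at 76 uM and 10 uM ATP for 30 min at 37 °C. ADP formed is detected with Transcreener HTRF reagents after 30 min at room temperature.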
PLK1 PBD block: qHTS for Inhibitors of PLK1-PDB (polo-like kinase 1 - polo-box domain): Primary Screen. 360,000 tested, 2.8% active. Serine/threonine-protein kinase PLK1 (Homo sapiens), P53350. Potency, µM, inactives show max response, negative = inhibition, hits mostly inhibitors. Plk1 PBD binding of FITC phosphopeptide, fluorescence polarization; further: potency means the concentration at half of the fitted maximal effect; series mostly up to about 57 µM; nearly all actives have a fitted effect of over 65% in size
G9a block: qHTS Assay for Inhibitors of Histone Lysine Methyltransferase G9a | G9a H3K9 monomethylation, AlphaScreen, 2 h | AID 504332, 2011 | Potency, µM (top dose mostly 102 µM), for inactives: top-dose activity, negative = inhibition, most hits filed as inhibitors | 350,000 tested, 8.8% active | Histone-lysine N-methyltransferase EHMT2 (Homo sapiens), Q96KQ7; further: potency means the concentration at half of the fitted maximal effect; nearly all actives have a fitted effect of over 75% in size
Target sequence (Q96KQ7 913-1193 limits assumed): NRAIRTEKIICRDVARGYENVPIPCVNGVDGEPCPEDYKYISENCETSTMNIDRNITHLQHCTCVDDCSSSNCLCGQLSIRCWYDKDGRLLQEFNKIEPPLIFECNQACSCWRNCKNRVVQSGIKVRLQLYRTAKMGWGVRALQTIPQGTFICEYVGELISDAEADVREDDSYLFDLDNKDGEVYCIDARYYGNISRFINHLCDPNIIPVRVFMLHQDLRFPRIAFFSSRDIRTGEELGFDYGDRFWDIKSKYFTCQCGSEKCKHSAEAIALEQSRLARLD
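Chemiluminescent proximity detection of H3K9 monomethylation, read after 10 min bead incubation in the dark. Reaction: 20 nM G9a, 500 nM biotin-H3K9 peptide, 20 uM SAM cofactor, 2 h, room temperature, following 15 min enzyme-compound preincubation.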
Sfp PPTase inh: qHTS Assay for Inhibitors of Bacillus subtilis Sfp phosphopantetheinyl transferase (PPTase) | AID 1490, 2009 | Biochemical Sfp PPTase activity, qHTS | 310,000 tested, 3.5% active | Potency, µM, for inactives: largest response in the series, negative = inhibition, actives largely listed as inhibitors;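 further: the enzyme is Sfp with the accession as filed and its product quenches rhodamine fluorescence; potency means the concentration at half of the fitted maximal effect; 0% = enzyme reaction without inhibitor and -100% = no enzyme wells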
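Compounds were incubated with enzyme (final 15 nM) for 15 min at room temperature before substrate addition started the reaction. Fluorescence at 525 nm excitation, 598 nm emission was recorded immediately and after 30 minutes.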
VDR inhibitor: Inhibitors of the vitamin D receptor (VDR): qHTS | AID 504847, 2011 | Potency, µM, inactives show max response, negative = inhibition, most hits filed as inhibitors | VDR-SRC2-3 peptide fluorescence polarization, 2 h | 400,000 tested, 0.93% active | Vitamin D3 receptor (Homo sapiens), P11473; further: potency means the concentration at half of the fitted maximal effect
Target sequence (P11473 whole entry, looked up): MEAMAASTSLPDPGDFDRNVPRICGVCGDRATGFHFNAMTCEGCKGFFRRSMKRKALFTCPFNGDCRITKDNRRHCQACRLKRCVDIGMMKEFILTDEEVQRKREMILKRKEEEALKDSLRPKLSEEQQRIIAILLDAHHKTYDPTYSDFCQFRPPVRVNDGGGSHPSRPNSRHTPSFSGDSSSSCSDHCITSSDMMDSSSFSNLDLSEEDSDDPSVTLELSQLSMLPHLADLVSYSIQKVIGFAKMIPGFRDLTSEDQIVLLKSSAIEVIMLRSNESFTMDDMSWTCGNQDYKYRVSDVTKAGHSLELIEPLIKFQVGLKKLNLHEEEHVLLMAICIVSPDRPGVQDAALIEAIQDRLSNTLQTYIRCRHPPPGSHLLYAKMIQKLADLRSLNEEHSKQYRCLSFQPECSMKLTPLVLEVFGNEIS
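After 23 nl compound addition and a short centrifugation, plates sat for 2 hours at ambient temperature; polarization of fluorescence then indicated loss of VDR binding to peptide SRC2-3.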
Numbers without * were called inactive; u = inconclusive; x = no result given; [ ] = remark or other dose. Unless noted, the call rests on the fitted dose curve; in most records, active means well fitted curve in the direction sought with a large enough effect; inconclusive means small, poorly fitted or top-dose-only effect, or another doubt; inactive means no such curve, though single readings can be large; an effect the other way counts as inactive or inconclusive. Unless noted, on the % scale 0 is the no-effect control and ±100 the full control effect.

SMILES | MmCpn inh | CCT chaperon mod | PLK1 PBD block | G9a block | Sfp PPTase inh | VDR inhibitor
Brc1ccc(-c2ccc(CNCCSc3nnnn3-c3ccccc3)o2)cc1 | x | x | x | 16µM* | x | 0%
CCCN(CC(=O)Nc1ccccc1OC)Cc1c(O)ccc2ccccc12 | 1% | -1 | 9.5µM* | 3.5µM* | -10% | u
O=C(O)/C=C/C(=O)Nc1ccc(SC(F)(F)F)cc1 | -1% | -2 | -7% | u | 8% | -1%
CC(=O)N1CCC(N(Cc2ccc(C)o2)C(=O)Nc2cccc(C(F)(F)F)c2)CC1 | x | x | x | u | x | 1%
CCC1CN(C(=O)Nc2cc(Cl)c(OC)cc2OC)c2ccccc2O1 (stereo unspecified) | x | x | x | -12%[59 µM] | x | 6%
O=C(O)CCCCCNC(=O)/C(=C\c1ccco1)NC(=O)c1ccco1 | 0% | -11 | -9% | u | -15% | 5%
O=C(Nc1ccccc1C(=O)O)c1cncc(Br)c1 | -5% | -23 | -4% | 4.5µM* | -11% | 8%
CCN(C(=O)Cn1c(SCc2ccccc2F)nc2cccnc21)c1ccccc1 | x | x | x | -55%[59 µM] | x | -2%
CC(C)=CCC/C(C)=C/CO/N=C1/C[C@@H](O)[C@@H](O)[C@@H]2[C@@H]3C(=O)N(Cc4ccccc4)C(=O)[C@H]3CC[C@H]12 | x | x | x | x | -5% | x
O=C(CSc1ccsc1[N+](=O)[O-])Nc1cc(F)ccc1F | 1% | -2 | u | 35µM* | -17% | 6%
CCc1ccc(C(=O)NNc2ccc(S(N)(=O)=O)cc2)cc1 | 0% | -2 | -14% | 22µM* | -1% | 6%
CC1CCCN(C(=O)C2CCN(Cc3ccc4c(c3)OCO4)CC2)C1 (stereo unspecified) | -1% | 3 | -4% | 50µM* | 6% | 8%
O=C(Cc1cc(=O)[nH][nH]1)N/N=C/c1c(Cl)cccc1Cl | -8% | -2 | 17µM* | 3%[59 µM] | 50µM* | -27%
CC(c1ccc(F)cc1)n1c(-c2cccs2)n[nH]c1=S (stereo unspecified) | 0% | 0 | -14% | 5µM* | u | -4%
COCCn1c(Cc2ccccc2)nnc1SCC(=O)Nc1oc(C)c2c(C)n[nH]c(=O)c12 | 1% | 2 | -22% | 14µM* | x | -14%
Cc1nc(SCc2ccc([N+](=O)[O-])cc2)n[nH]1 | -1% | -1 | -16% | -9%[0.501 µM] | 25% | 14%
O=C1C(NS(=O)(=O)c2ccccc2)=C(N2CCN(c3ccc(F)cc3)CC2)C(=O)c2ccccc21 | 0% | -1 | u | 5.6µM* | 11% | u
N#Cc1c(-c2ccccc2)cc(-c2ccccc2)nc1SCC(=O)NCC(=O)O | -2% | 0 | 24µM* | 45µM* | 20µM* | u
Fc1ccc(N2CCN(c3ncnc4[nH]ncc34)CC2)cc1 | x | x | x | -1%[59 µM] | x | 5%
O=C(Nc1nc(-c2ccccn2)cs1)c1ccc(S(=O)(=O)N2CCCCC2)cc1 | 0% | x | x | 65%[59 µM] | 15% | x
Cc1cc(/C=N/n2cnnc2)c(C)n1-c1ccccc1 | 4% | 0 | 0% | 6%[59 µM] | 4% | 4%
CCOc1ccc(-c2cc(C(=O)NCCc3ccccc3)c3c(-c4ccc(C)cc4)[nH]nc3n2)cc1 | x | x | x | 13%[59 µM] | x | -9%
COc1ccc(CNC(=O)COC(=O)c2cc(-c3ccco3)nc3ccccc23)cc1 | -3% | x | x | 10µM* | u | x
CC(C)Cc1nnc(NC(=O)c2cc(-c3ccccc3)nc3ccccc23)s1 | -2% | -3 | u | -46% | -22% | u
O=C1Nc2c(c(=O)[nH]c(=O)n2-c2ccc(F)cc2)C1(NS(=O)(=O)c1ccccc1)C(F)(F)F (stereo unspecified) | 2% | -2 | -4% | x | -13% | 5%
SMILES | MmCpn inh | CCT chaperon mod | PLK1 PBD block | G9a block | Sfp PPTase inh | VDR inhibitor
COc1ccc(CC(=O)NCc2n[nH]c(=S)n2-c2ccc(Br)cc2)cc1 | 4% | 1 | u | u | 15% | 1%
CCN(CC)C(=O)c1sc2c(c1C)c(=O)n(-c1ccc(C)c(C)c1)c(=O)n2Cc1cc(=O)n2ccccc2n1 | x | x | x | 0%[59 µM] | x | 8%
O=c1c2c(-c3ccco3)csc2nc(SCc2cn3cccnc3n2)n1-c1ccccc1 | -3% | -11 | 24µM* | u | 18µM* | -12%
CN1C=CC=C/C1=C1\SC(=S)N(C2CCCCC2)C1=O | -3% | 0 | -5% | 16µM* | -18% | -21%
CC(C)c1nn2c(=O)cc(COC(=O)c3cccc(NC(=O)c4cccs4)c3)nc2s1 | x | x | x | 23%[59 µM] | x | 1%
CCc1nnc(NC(=O)CSc2nnc(-c3cc4ccccc4cc3O)n2CC)s1 | 1% | -3 | -15% | 28µM* | -3% | 3%
CN(Cc1ccccc1)C(=S)Nc1cccnc1 | -16% | 0 | 21µM* | -6% | 9% | -15%
Cc1ccc2sc(N(CCCN(C)C)C(=O)c3nc4ccccc4s3)nc2c1C | -7% | -1 | -1% | 45µM* | -20% | 20%
CC(=O)CC(=O)[C@@]1(O)CC[C@@H]2[C@@H]3C=C(C)C4=CC(=O)CC[C@@H]4[C@H]3CC[C@]21C | x | x | x | 11%[21.5 µM] | 10% | 1%
COc1ccc2ccccc2c1C1CC(=O)N2CN(C3CCCCC3)CSC2=C1C#N (stereo unspecified) | -5% | -3 | 13µM* | 1.6µM* | 13µM* | 89µM*
CN(C)S(=O)(=O)c1ccc(Cl)c(NC(=O)COC(=O)c2ccc3c(c2)NC(=O)CS3)c1 | -7% | -1 | u | u | 25µM* | -22%
CCc1ccc(CNC(=O)CCc2c(C)nn(-c3ccc(N4CCCC4)nn3)c2C)cc1 | x | x | x | 11%[59 µM] | x | 6%
O=C(c1ccccc1)N1CCN(CC(O)COc2cccc3ccccc23)CC1 (stereo unspecified) | -1% | -3 | -1% | -6%[0.501 µM] | 4% | -7%
Cc1c(C(=O)N2CCOCC2)oc2ccccc12 | 0% | -1 | -4% | u | x | 11%
CN(Cc1ccccc1)C(=O)CN1C(=O)CSc2ccc(S(=O)(=O)N3CCOCC3)cc21 | x | x | x | 0%[59 µM] | x | 4%
COc1ccc(C(=O)O)cc1NS(=O)(=O)c1cccc2nsnc12 | 0% | -2 | 1% | 4µM* | -9% | 11%
Cc1ncc(CO)c2c1Oc1nc(-c3ccccc3Cl)nc(SCc3ccccc3F)c1C2 | x | x | x | -11%[59 µM] | x | 3%

Screening results: PubChem BioAssay, National Center for Advancing Translational Sciences (NCATS)
